Publication PMC4336329 (PLoS ONE, 2015)
Out of some 310,000 compounds screened, about 2,200 (0.71%) showed an effect of 50% or more. Effects have a minus sign here. The sample as a whole holds a higher share of strong results than the screen did.

Each molecule was assayed against human ether-à-go-go-related gene (hERG) potassium channel (human, UniProt Q12809) (assay: primary screen, population patch clamp on CHO cells stably expressing hERG; higher = less effect of the substance).
human ether-à-go-go-related gene (hERG) potassium channel, sequence (Q12809 whole entry, looked up): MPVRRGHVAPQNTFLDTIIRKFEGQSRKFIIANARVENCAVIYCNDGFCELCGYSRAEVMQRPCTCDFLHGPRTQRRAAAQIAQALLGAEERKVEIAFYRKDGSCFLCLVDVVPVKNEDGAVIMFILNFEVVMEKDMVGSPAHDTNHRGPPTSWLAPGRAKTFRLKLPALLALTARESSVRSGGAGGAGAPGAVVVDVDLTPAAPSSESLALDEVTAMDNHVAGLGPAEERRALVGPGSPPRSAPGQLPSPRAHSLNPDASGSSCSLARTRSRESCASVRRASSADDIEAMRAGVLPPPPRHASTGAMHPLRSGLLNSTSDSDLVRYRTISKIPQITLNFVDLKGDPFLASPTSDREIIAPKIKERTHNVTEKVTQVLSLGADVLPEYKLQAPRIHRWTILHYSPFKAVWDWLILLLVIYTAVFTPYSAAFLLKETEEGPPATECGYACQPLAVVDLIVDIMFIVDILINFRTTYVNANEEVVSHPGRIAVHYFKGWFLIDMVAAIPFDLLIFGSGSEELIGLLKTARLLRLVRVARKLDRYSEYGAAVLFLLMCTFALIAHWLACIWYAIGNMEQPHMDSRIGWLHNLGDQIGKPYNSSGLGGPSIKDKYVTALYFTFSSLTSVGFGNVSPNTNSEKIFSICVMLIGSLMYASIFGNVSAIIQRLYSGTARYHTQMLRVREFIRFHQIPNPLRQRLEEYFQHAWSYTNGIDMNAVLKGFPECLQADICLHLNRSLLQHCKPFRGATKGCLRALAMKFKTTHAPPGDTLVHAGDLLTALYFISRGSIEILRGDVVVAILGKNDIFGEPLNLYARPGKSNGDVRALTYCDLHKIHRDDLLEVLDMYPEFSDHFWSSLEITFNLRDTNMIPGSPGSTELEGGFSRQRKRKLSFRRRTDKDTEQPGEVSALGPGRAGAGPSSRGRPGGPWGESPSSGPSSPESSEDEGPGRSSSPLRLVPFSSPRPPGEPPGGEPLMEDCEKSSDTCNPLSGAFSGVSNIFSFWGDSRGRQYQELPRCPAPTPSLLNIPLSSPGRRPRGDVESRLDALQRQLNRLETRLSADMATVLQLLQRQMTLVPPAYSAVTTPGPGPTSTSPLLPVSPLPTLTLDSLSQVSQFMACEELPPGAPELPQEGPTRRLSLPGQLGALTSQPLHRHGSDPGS

Compound	hERG current change (%, negative = inhibition) at 1uM
c1coc(CNc2ncnc3sc4c(c23)CCCCC4)c1	-16%
Cc1cccn2c(=O)c3cc(C(=O)NCC4CCCO4)c(=N)n(Cc4cccnc4)c3nc12 (stereo not drawn)	-96.3%
COc1cc(CNC23CC4CC(CC(C4)C2)C3)ccc1OCc1ccccc1.Cl	1.77%
Cc1ccc2nc(C)n(-c3ccc(F)cc3)c(=O)c2c1	19%
CC(=O)c1cccc(-n2nnnc2SCC(=O)Nc2cc(C)on2)c1	12.1%
Cc1ccc(C(=O)NNC(=O)c2n[nH]c(=O)c3ccccc23)cc1C	5.71%
Cc1ccc(C(=O)N/C(=C/c2cccs2)C(=O)N2CCCCC2)cc1	10.6%
O=c1c2ccccc2nc2n1CC/C2=C\N1CCN(c2ccc([N+](=O)[O-])cc2)CC1	-62.1%
CCCC(=O)OC(C(=O)Nc1cc(C(F)(F)F)ccc1Cl)c1ccccc1 (stereo not drawn)	5.1%
CC(=O)Nc1ccc(CNc2ncnc3ccc(-c4c(C)noc4C)cc23)cc1	11.5%
COc1ccc(CNC(=O)C(C)N2C(=O)NC(c3ccccc3)(c3ccccc3)C2=O)cc1 (stereo not drawn)	-56.1%
COC(=O)c1ccccc1NC(=S)NC(=O)c1ccc(C)cc1	9.88%
Cc1ccc(-c2csc(NC(=O)C3CSC4(C)CCC(=O)N34)n2)cc1 (stereo not drawn)	11.6%
CCOc1ccc(NS(=O)(=O)c2ccc3ncsc3c2)cc1	12.1%
Cc1oc(-c2ccc(Cl)cc2)nc1CN1CCCC(C(=O)NCc2ccco2)C1 (stereo not drawn)	-56.4%
COc1nc(Nc2ccc([N+](=O)[O-])cc2)nc(NC2CCCCC2)n1	11.2%
CCn1cc(C(=O)NCCCN(CC(C)C)CC(C)C)c(=O)c2cc(S(=O)(=O)N(C)C3CCCCC3)ccc21	-6.68%
Cc1cccc2cc(-c3nc4c(C)cccn4c3NCc3ccco3)c(=O)[nH]c12	2.58%
Fc1cccc(Cc2noc(CN3CCOCC3)n2)c1	10.8%
O=C(Cc1ccccc1)Nc1ccc(SC(F)F)cc1	2.98%
COc1ccccc1C(=O)Nc1ccnn1C1CCN(Cc2ccccc2OCCO)CC1	-79.5%
CCCCCCCNC(=O)C1(CC2CC(c3cccc(Br)c3)=NO2)CCN(C(=O)OC(C)(C)C)CC1 (stereo not drawn)	4.2%
COc1ccc(N2CCN(CCCNC(=O)CN3CCN(Cc4ccccc4C)C3=O)CC2)cc1	-16.7%
N#Cc1ccc(/C=C/C(=O)c2ccco2)cc1	5.85%

Compound	hERG current change (%, negative = inhibition) at 1uM
S=C(NCc1ccncc1)Nc1ccccc1	7.34%
CC/C(=N/Nc1ccccc1)c1cnnc(-c2ccccc2)n1	0.406%
CCN(CC)CCN(C(=O)C1=COCCO1)c1nc2ccc(C)cc2s1.Cl	-34%
COc1ccc(C(=O)C(Sc2nnc(C)c(=O)[nH]2)c2ccc(OC)cc2)cc1 (stereo not drawn)	1.35%
COc1ccc(Cc2nnc(NC(=O)Nc3ccccc3F)s2)cc1	15.2%
COc1ccc(C)cc1S(=O)(=O)NCC(c1ccc2c(c1)OCO2)N1CCN(C)CC1 (stereo not drawn)	-54.9%
CS(=O)(=O)Nc1ccccc1C(=O)NCc1ccco1	1.75%
COC(=O)C1C(=O)NCC1c1ccc(C)cc1 (stereo not drawn)	11.9%
CCCNc1c(NS(=O)(=O)c2ccc(C(C)(C)C)cc2)c(=O)oc2ccccc12	9.75%
O=C(CN1CCN(CC(=O)Nc2ccc(OCc3ccccc3)cc2)CC1)Nc1ccc(F)cc1	-81.5%
N#Cc1nc(COc2ccc(Cl)cc2)oc1N1CCCC1	-2.53%
Cc1csc(N2CCCC2c2nc3cc(C(F)(F)F)ccc3n2CCOCCO)n1 (stereo not drawn)	-62.8%
CCCCNC(=S)NNC(=O)c1cc(C2CC2)nc2ccccc12	13.2%
O=C(OCc1ccc([N+](=O)[O-])cc1)C1CC(=O)N(CCc2ccccc2)C1 (stereo not drawn)	-56.3%
COc1ccc(-c2csc(N(CCCN(C)C)C(=O)c3cccs3)n2)cc1.Cl	-51.6%
O=c1c2c3c(sc2n(CCN2CCOCC2)c(=O)n1Cc1ccco1)CCCCC3	-9.12%
CSc1ccc(/C=C(/NC(=O)c2ccccc2)C(=O)N2CCN(C)CC2)cc1	-48.7%
O=C(NCc1ccco1)C(=O)NCC1OCCCN1S(=O)(=O)c1ccc(F)cc1 (stereo not drawn)	10%
COc1ccc(OCC(=O)Nc2c3c(nn2-c2ccccc2)CS(=O)(=O)C3)cc1	7.69%
N#Cc1nc(COc2ccc(Cl)cc2)oc1N1CCN(Cc2ccccc2)CC1	10.2%
Cc1ccc(C)c2[nH]c(=O)c(CN(CCN3CCCC3)C(=O)Nc3ccc(F)cc3)cc12	-76.6%
Cc1cccc(C)c1NC(=S)NCc1ccncc1	16%
C/C(=N/NC(=O)c1cccnc1)C1=C(O)CC(C)(C)CC1=O	18.4%
O=C(Nc1ccc(C(=O)O)cc1)/C(=C\c1ccc2c(c1)OCO2)NC(=O)c1ccco1	19.4%
